From PubChem BioAssay (NCATS) come the findings set out here.

The target of test [1] is Rap guanine nucleotide exchange factor 3 (Homo sapiens) (UniProt O95398). In words: Confirmatory qHTS for antagonist of cAMP-regulated guanine nucleotide exchange factor 3 (EPAC1) (AID 1645880). Further: nearly all actives have a fitted effect of over 55% in size. Further: potency means the concentration at half of the fitted maximal effect. The essentials:
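Nucleotide exchange uses 100 nM EPAC1, 250 nM RAP1B-BODIPY-GDP and 50 uM GDP, with compounds in a concentration-titration series. After 5 min at room temperature, fluorescence (480 nm ex/540 nm em) is read every 5 min for 30 min. Data are normalized to control ATA and DMSO.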
(qHTS replaces the single test concentration by a dilution series.)

For test [2] the target is unchanged. In words: Confirmatory qHTS for agonist of cAMP-regulated guanine nucleotide exchange factor 3 (EPAC1) (AID 1645881).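 Further: EPAC1 catalysed release of BODIPY-GDP from Rap1B seen as fluorescence loss; 100% = effect of cAMP agonist control; nearly all actives have a fitted effect of over 75% in size.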
For test [3], the target named is Rap guanine nucleotide exchange factor 4 (Homo sapiens) (UniProt Q8WZA2). Put plainly: Confirmatory qHTS for agonist of cAMP-regulated guanine nucleotide exchange factor 4 (EPAC2) (AID 1645884).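 Further: nucleotide exchange releases bodipy-GDP from Rap1 and this lowers its fluorescence; on the % scale 0 is the no-effect control and ±100 the full control effect; nearly all actives have a fitted effect of over 65% in size.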
Sequence of Rap guanine nucleotide exchange factor 4 (Homo sapiens) (Q8WZA2 whole entry, looked up): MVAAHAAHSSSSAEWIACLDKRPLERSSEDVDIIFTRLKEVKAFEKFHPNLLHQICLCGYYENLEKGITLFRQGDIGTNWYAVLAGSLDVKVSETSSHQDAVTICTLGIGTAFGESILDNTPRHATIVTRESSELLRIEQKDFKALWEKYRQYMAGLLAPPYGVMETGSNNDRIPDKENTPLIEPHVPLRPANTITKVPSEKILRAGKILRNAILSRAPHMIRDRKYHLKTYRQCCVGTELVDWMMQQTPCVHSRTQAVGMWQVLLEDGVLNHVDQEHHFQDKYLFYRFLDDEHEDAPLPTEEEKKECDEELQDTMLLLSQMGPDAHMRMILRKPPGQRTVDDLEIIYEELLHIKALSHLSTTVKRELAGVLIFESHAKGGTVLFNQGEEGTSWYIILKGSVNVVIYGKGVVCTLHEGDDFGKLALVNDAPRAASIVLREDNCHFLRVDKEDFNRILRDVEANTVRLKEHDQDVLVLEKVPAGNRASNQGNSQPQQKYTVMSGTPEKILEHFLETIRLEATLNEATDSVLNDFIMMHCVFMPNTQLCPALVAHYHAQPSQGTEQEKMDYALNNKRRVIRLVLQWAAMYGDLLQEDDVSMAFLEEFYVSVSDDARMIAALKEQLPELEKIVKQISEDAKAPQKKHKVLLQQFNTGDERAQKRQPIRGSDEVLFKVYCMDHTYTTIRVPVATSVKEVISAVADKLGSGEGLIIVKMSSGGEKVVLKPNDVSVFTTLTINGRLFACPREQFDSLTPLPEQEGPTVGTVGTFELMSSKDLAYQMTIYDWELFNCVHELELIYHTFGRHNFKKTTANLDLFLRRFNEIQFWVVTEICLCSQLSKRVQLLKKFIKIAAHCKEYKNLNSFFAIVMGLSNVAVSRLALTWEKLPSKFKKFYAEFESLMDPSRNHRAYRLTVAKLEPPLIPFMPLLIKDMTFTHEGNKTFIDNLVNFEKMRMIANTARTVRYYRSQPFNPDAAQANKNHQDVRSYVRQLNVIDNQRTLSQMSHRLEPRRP
The target is the same in test [4]. In words: Confirmatory qHTS for antagonist of cAMP-regulated guanine nucleotide exchange factor 4 (EPAC2) (AID 1645885). Further: nearly all actives have a fitted effect of over 25% in size. Further: potency means the concentration at half of the fitted maximal effect. On activity change, negative = inhibition: on the % scale 0 is the no-effect control and ±100 the full control effect.
For test [5], the target named is Rap guanine nucleotide exchange factor 3 (Homo sapiens) (UniProt O95398). Put plainly: Counterscreen qHTS for antagonist of cAMP-regulated guanine nucleotide exchange factor 3 (EPAC1) (AID 1645888).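 Further: fluorescence loss as bound BODIPY-GDP is released from Rap1B; % of control where 0% means no effect.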 Put shortly:
(§1)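 Rap1B–BODIPY-GDP (250 nM) with 50 uM GDP; compounds pin-transferred to 9.74 nM–152 uM final (activator) or from 7.32 nM upwards (inhibitor). Fluorescence Ex/Em 480/540 nm read at 5 and 30 min, then after adding cAMP or buffer, at room temperature.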
(In general: The purpose of a counterscreen is to sort out artefacts and off-target activity.)

For test [6] the target is unchanged. Put plainly: Counterscreen qHTS for agonist of cAMP-regulated guanine nucleotide exchange factor 3 (EPAC1) (AID 1645889). Further: nearly all actives have a fitted effect of over 40% in size. Further: potency means the concentration at half of the fitted maximal effect. On activation: % of control where 0% means no effect. Put shortly:
as §1

Inconclusive results are not listed. A number with no mark means an inactive call. Calls of active or inactive are those of the source. The call rests on the fitted dose curve; in most records, active means well fitted curve in the direction sought with a large enough effect; inconclusive means small, poorly fitted or top-dose-only effect, or another doubt; inactive means no such curve, though single readings can be large; an effect the other way counts as inactive or inconclusive.

Sequence of Rap guanine nucleotide exchange factor 3 (Homo sapiens) (O95398 whole entry, looked up): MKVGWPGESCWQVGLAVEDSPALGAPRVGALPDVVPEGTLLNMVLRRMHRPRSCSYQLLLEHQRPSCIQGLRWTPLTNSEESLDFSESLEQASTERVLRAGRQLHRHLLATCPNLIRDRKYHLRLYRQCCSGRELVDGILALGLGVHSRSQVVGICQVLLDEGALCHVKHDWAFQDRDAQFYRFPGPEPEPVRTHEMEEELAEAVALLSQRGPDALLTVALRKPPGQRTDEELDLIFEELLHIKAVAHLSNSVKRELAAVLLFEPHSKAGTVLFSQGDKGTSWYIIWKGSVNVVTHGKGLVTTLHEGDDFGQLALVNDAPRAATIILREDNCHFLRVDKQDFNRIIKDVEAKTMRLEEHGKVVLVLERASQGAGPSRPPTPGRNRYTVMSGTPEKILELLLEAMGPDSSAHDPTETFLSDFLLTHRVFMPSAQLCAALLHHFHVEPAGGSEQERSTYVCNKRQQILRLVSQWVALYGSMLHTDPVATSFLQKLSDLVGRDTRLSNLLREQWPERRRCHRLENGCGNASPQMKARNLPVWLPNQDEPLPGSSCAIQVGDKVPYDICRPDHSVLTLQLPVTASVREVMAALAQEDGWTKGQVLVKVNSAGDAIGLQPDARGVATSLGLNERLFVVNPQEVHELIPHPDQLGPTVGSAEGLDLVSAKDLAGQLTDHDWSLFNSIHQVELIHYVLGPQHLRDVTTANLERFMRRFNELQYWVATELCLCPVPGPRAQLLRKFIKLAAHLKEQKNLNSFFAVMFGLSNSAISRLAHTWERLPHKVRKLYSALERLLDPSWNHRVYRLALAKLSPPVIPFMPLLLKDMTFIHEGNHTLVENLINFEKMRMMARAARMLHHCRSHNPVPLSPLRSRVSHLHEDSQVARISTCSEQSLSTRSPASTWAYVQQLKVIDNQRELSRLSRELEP

Consider `CCc1cccc2cc3c(N)c(C(=O)Nc4ccc(S(=O)(=O)N5CCCC5)cc4)sc3nc12`, for which the figures for the Potency in test [1] and in test [4] were 75.7 µM (active) and 67.5 µM (active), respectively. For the same compound, the Potency result in test [2], in test [3], in test [5] and in test [6] was “inactive” in each case.
Turning to `O=C(NCc1ccncc1)C1Cc2c(-c3ccccc3Oc3ccccc3)ccnc2O1` (stereo unspecified), the Potency result in test [1], in test [2], in test [3], in test [4], in test [5] and in test [6] was “inactive” throughout.
As for `Cc1cc2ccccn2c1C(=O)c1ccc(Cl)cc1`, the Potency result in test [1], in test [2], in test [3], in test [4] and in test [5] was “inactive” in each case. Besides, in test [6], the Potency is 0.141 µM (active).
On to `Cc1ccccc1S(=O)(=O)N1C(c2ccc(Cl)c(Cl)c2)CC=C(C(=O)O)C1c1cccc(Br)c1` (stereo unspecified), for which, in test [1], the Potency was 75.7 µM (active). Moreover, the Potency entry in test [2], in test [3], in test [4], in test [5] and in test [6] was “inactive” each time.
`Cc1ccc(C(=O)Nc2ccccc2Oc2ccccc2)o1`: the Potency entry in test [1], in test [2] and in test [4] was “inactive” in each case. In addition, the activation in test [3] was 4.96% [at 17.1 µM, percent relative to cAMP agonist control]. Moreover, the activity change, negative = inhibition in test [5] was 1.6% [at 30.8 µM].
As to `Cc1ccc(C)c(NC(=O)CN(C)C(=O)c2cccc(S(=O)(=O)N3CCCC3)c2)c1`, the Potency result in test [1], in test [2], in test [3], in test [4], in test [5] and in test [6] was “inactive” each time.
Regarding `Cc1csc(SCC(=O)NC23CC4CC(CC(C4)C2)C3)n1`, the Potency result in test [1], in test [2] and in test [4] was “inactive” each time. The activation in test [3] was 1.39% [at 17.1 µM, percent relative to cAMP agonist control]; in test [6], 22.6% [at 30.8 µM]. The activity change, negative = inhibition in test [5] was -23.6% [at 30.8 µM].
With `Cc1ccccc1-c1nc(CS(=O)(=O)CC(=O)N(C)C2CCCCC2)c(C)o1`, the Potency entry in test [1], in test [2], in test [3], in test [4] and in test [5] was “inactive” throughout.
With `Cc1noc(NS(=O)(=O)c2ccc(NC(=O)CSc3nnc4c(n3)[nH]c3ccccc34)cc2)c1C`, the Potency in test [1] is 23.9 µM (active). The Potency result in test [2], in test [3], in test [4], in test [5] and in test [6] was “inactive” each time.
As to `O=C1NN(c2ccccc2)C(=O)/C1=C/c1ccc(Sc2cccc3ccccc23)o1`, the Potency in test [1] is 17.8 µM (active). Also, the Potency entry in test [2] and in test [4] was “inactive” each time. The activation is 3.36% [at 17.1 µM, percent relative to cAMP agonist control] in test [3] and 23.8% [at 30.8 µM] in test [6]. Moreover, the activity change, negative = inhibition in test [5] was -8.41% [at 30.8 µM].
Turning to `COc1ccccc1CNC(=O)CCCn1nc(C)c2c(C)n(-c3ccc(C)cc3)nc2c1=O`, the Potency entry in test [1], in test [2], in test [3], in test [5] and in test [6] was “inactive” throughout. The outcome in test [4] was “inactive [at 12.7 µM]”.
In the case of `CC1(C)CC[C@]2(C(=O)n3ccnc3)CC[C@]3(C)[C@H](C(=O)C=C4[C@@]5(C)C=C(C#N)C(=O)C(C)(C)[C@@H]5CC[C@]43C)[C@@H]2C1`, in test [1], the Potency was 14.1 µM (active). Further, the Potency result in test [2] and in test [4] was “inactive” in each case. The activation in test [3] is -11.4% [at 17.1 µM, percent relative to cAMP agonist control]; in test [6], 18.4% [at 30.8 µM]. In test [5], the activity change, negative = inhibition is -3.92% [at 30.8 µM].
Consider `CC(C)CS(=O)(=O)C1=NN2C(=N)/C(=C\c3ccc(OC(=O)c4ccco4)cc3)C(=O)N=C2S1`, for which the Potency in test [1] was 37.9 µM (active). Further, the Potency entry in test [2], in test [3], in test [4], in test [5] and in test [6] was “inactive” in each case.
Turning to `Cc1cn([C@H]2C[C@H](O)[C@@H](CCC(=O)NCc3ccc4c(c3)OCO4)O2)c(=O)[nH]c1=O`, the Potency entry in test [1], in test [2], in test [3], in test [4], in test [5] and in test [6] was “inactive” throughout.
Take `CN(C)C(=O)CSc1nc(-c2ccccc2)c(-c2ccccc2)o1`: the Potency result in test [1], in test [2] and in test [4] was “inactive” in each case. Besides, the activation in test [3] is 5.35% [at 17.1 µM, percent relative to cAMP agonist control]; in test [6], 9.57% [at 30.8 µM]. Moreover, in test [5], the activity change, negative = inhibition was 3.97% [at 30.8 µM].
Regarding `CCn1c(CNC(=O)COC)nc2ccccc21`, the Potency entry in test [1], in test [2] and in test [4] was “inactive” throughout. Also, the activation was 3.77% [at 17.1 µM, percent relative to cAMP agonist control] in test [3] and 4.54% [at 30.8 µM] in test [6]. For the same compound, the activity change, negative = inhibition in test [5] was -4.31% [at 30.8 µM].
For `CC1CC1C(=O)OCC(=O)NNC(=O)COc1ccc(Br)cc1` (stereo unspecified), the Potency result in test [1], in test [2] and in test [4] was “inactive” each time. Further, the activation was 2.41% [at 17.1 µM, percent relative to cAMP agonist control] in test [3] and 28.1% [at 30.8 µM] in test [6]. For the same compound, the activity change, negative = inhibition in test [5] was 26.9% [at 30.8 µM].
As to `CC(C)Cc1csc(NC(=O)c2ccc(F)cc2)c1C(=O)O`, the Potency result in test [1], in test [2], in test [3], in test [4], in test [5] and in test [6] was “inactive” in each case.
On to `COc1cc(O)cc(O)c1C(=O)/C=C/c1ccccc1`, for which the Potency in test [1] is 67.5 µM (active). In addition, the Potency entry in test [2], in test [3], in test [4], in test [5] and in test [6] was “inactive” in each case.
With `Cc1nn(-c2ccccc2)c(Cl)c1/C=C1\SC(=S)NC1=O`, the Potency in test [1] was 12 µM (active). Moreover, the Potency result in test [2], in test [3], in test [4], in test [5] and in test [6] was “inactive” throughout.
On to `Cc1ccc(N(Cc2cccs2)C(=O)c2ccccc2[N+](=O)[O-])cc1`, for which the Potency entry in test [1], in test [2], in test [3], in test [4], in test [5] and in test [6] was “inactive” in each case.
Consider `CCCCSc1nc2c(c(=O)n1CC)SC(C)C2` (stereo unspecified), for which the Potency entry in test [1], in test [2] and in test [4] was “inactive” each time. Moreover, the activation in test [3] was -4.2% [at 17.1 µM, percent relative to cAMP agonist control]; in test [6], 5.23% [at 30.8 µM]. For the same compound, the activity change, negative = inhibition in test [5] is 2.79% [at 30.8 µM].
With `COc1ccc(C(=O)c2ccccc2)c2c(O)ccc(C(=O)c3ccccc3)c12`, the Potency entry in test [1], in test [2], in test [3], in test [4], in test [5] and in test [6] was “inactive” each time.
For the compound `COc1ccc(C=NNc2ccc([N+](=O)[O-])cc2S(=O)(=O)Nc2ccccc2C(=O)O)cc1OC`, in test [1], the Potency is 25.1 µM (active). The Potency result in test [2] and in test [4] was “inactive” each time. The activation in test [3] was -2.2% [at 17.1 µM, percent relative to cAMP agonist control]; in test [6], 21.9% [at 30.8 µM]. In test [5], the activity change, negative = inhibition is -11.2% [at 30.8 µM].
Take `C=CCN(CC=C)Cc1cc(=O)oc2ccc3ccccc3c12`: the Potency entry in test [1], in test [2] and in test [4] was “inactive” in each case. Besides, the activation is -1.79% [at 17.1 µM, percent relative to cAMP agonist control] in test [3] and 4.33% [at 30.8 µM] in test [6]. The activity change, negative = inhibition in test [5] was -12.3% [at 30.8 µM].
For the compound `CC1CCCN(CC(=O)Nc2cc(Cl)ccc2Oc2ccccc2)C1` (stereo unspecified), the Potency entry in test [1], in test [2], in test [3], in test [4], in test [5] and in test [6] was “inactive” in each case.
On to `CC(=O)N1CCc2cc(CNC(=O)c3ccccc3Br)ccc21`, for which the Potency result in test [1], in test [2], in test [3], in test [4], in test [5] and in test [6] was “inactive” in each case.
Consider `O=C1CC(c2ccccc2C(F)(F)F)c2c(c3ccccc3[nH]c2=O)O1` (stereo unspecified), for which the Potency entry in test [1], in test [2], in test [3], in test [4], in test [5] and in test [6] was “inactive” throughout.
